Screen size: about 5,500 compounds; about 2,000 (36%) were called active. Inconclusive results (about 18%) are left out. No stated cut-off is given here; in the data, active means normalized growth mostly below about 0.91 (no sharp cut-off); inconclusive means no clear call, values can overlap the other calls; inactive means mostly above about 0.92. The list shows a part of the results.
Assay: chemical genetic growth profiling, strain panel (AID 1159580);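 further: tested at 20 µM; growth read once vehicle control cultures reached saturation at 30 °C; 1 = growth at the plate median or of vehicle wells; lower values mean less growth of the strain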
Details: S. cerevisiae deletion strains, growth OD
[1] = locus YAL040C, strain CLN3, hits give low values
[2] = locus YDR363W, strain ESC2, hits give low values
[3] = locus YER002W, strain NOP16, hits give low values
[4] = locus YNL175C, strain NOP13, hits give low values
[5] = locus YNL197C, strain WHI3, hits give low values
[6] = locus YNL224C, strain SQS1, hits give low values
[7] = locus YOR083W, strain WHI5 (second series), hits give low values
[8] = locus YAL013W, strain DEP1, hits give low values
[9] = locus YCL061C, strain MRC1 (second series), hits give low values
[10] = locus YMR263W, strain SAP30, hits give low values
[11] = locus YPL055C, strain LGE1, hits give low values

Measured: normalized growth

NC(C(=O)N[C@@H]1C(=O)N2C(C(=O)O)=C(Cl)CS[C@H]12)c1ccccc1 (some centres undefined)
inactive: [1] 0.986 | [2] 1.03 | [3] 1 | locus YMR307W, strain GAS1, hits give low values 0.998 | [4] 1.01 | [5] 0.99 | [6] 1.01 | locus YNL322C, strain KRE1, hits give low values 1 | [7] 0.992

c1ccc2nc(C3=NCCN3)ccc2c1
inactive: [8] 0.99 | [1] 1.04 | [9] 0.986 | [3] 0.993 | locus YGR229C, strain SMI1, hits give low values 0.955 | [10] 0.982 | [4] 0.995 | [5] 0.996 | [6] 0.993 | [7] 1 | [11] 1.01 | locus YPL241C, strain CIN2, hits give low values 0.987

NC(=O)CN1CC(O)CC1=O (centres undefined)
inactive: [8] 1 | [1] 1 | [9] 1 | [2] 0.995 | [3] 1.01 | locus YGR078C, strain PAC10, hits give low values 1.02 | locus YJR075W, strain HOC1, hits give low values 1.01 | [10] 1 | [4] 1.01 | [5] 1.01 | [6] 1 | [7] 1 | [11] 1.01
